This is an account of results in article PMC5540273 (PLoS ONE, 2017).

Test systems include CDK8; CDK9; CDKL1; CDKL2; CDKL3; CDKL5; CHEK1; CHEK2; CIT; CLK1; CLK2; CLK3; CLK4; CSF1R-autoinhibited; CSF1R; CSK; CSNK1A1L; CSNK1A1; CSNK1D; CSNK1E.
What all share (settings): concentration: 1 μM, replicates: in singlicate; n = 1
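Further: KINOMEscan kinase panel screen.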

Regarding `COc1cc(Nc2nccc(-c3c(-c4cccc(NC(=O)c5c(F)cccc5F)c4)nn4ccccc34)n2)cc(OC)c1OC` [GSK323521], the “%Inh” value in the assay on CDK8 was determined as 90%; with CDK9 it was 0%; in the assay with CDKL1, 6%; in the assay with CDKL2, 0%; in the assay with CDKL3, 13%; in the assay with CDKL5 it was 2%. The “%Inh” value worked out at 30% in the assay on CHEK1; 0% in the assay with CHEK2; 20% in the assay with CIT; 30% in the assay with CLK1; 0% with CLK2; 31% in the assay with CLK3. Further, the “%Inh” value in the assay with CLK4 was determined as 18%; in the assay on CSF1R-autoinhibited, 0%; in the assay with CSF1R it was 93%; with CSK, 1%; in the assay on CSNK1A1L, 15%; in the assay with CSNK1A1, 27%. Moreover, the “%Inh” value worked out at 29% with CSNK1D and 43% in the assay with CSNK1E.
With `O=C(Nc1ccccc1F)NC1CCN(c2ccnc(Nc3ccc(F)cc3)n2)CC1` [GSK1379800], the “%Inh” value in the assay with CDK8 was found to be 51%; in the assay with CDK9 it was 0%; in the assay on CDKL1 it was 0%; in the assay with CDKL2, 17%; with CDKL3, 0%; with CDKL5, 0%. Moreover, the “%Inh” value came out at 0% with CHEK1; 0% in the assay with CHEK2; 0% with CIT; 9% in the assay on CLK1; 0% with CLK2; 0% in the assay on CLK3. Further, the “%Inh” value was 0% in the assay with CLK4; 46% in the assay with CSF1R-autoinhibited; 5% with CSF1R; 0% in the assay with CSK; 27% in the assay on CSNK1A1L; 0% in the assay with CSNK1A1. Also, the “%Inh” value in the assay with CSNK1D was determined as 54%; with CSNK1E it was 60%.
As for `Cc1ccc(F)c(C(=O)Nc2cccc(-c3nn4ccccc4c3-c3ccnc(Nc4cccc(F)c4)n3)c2)c1F` [GSK361061], the “%Inh” value in the assay on CDK8 was 15%; with CDK9, 0%; in the assay on CDKL1 it was 2%; in the assay with CDKL2 it was 31%; in the assay with CDKL3, 0%; in the assay on CDKL5 it was 5%. The “%Inh” value in the assay with CHEK1 stood at 6%; in the assay on CHEK2 it was 0%; in the assay on CIT, 9%; in the assay with CLK1, 32%; in the assay on CLK2, 0%; with CLK3, 0%. The “%Inh” value was 14% in the assay on CLK4; 0% in the assay on CSF1R-autoinhibited; 98.8% with CSF1R; 39% in the assay with CSK; 21% with CSNK1A1L; 41% in the assay on CSNK1A1. In addition, the “%Inh” value with CSNK1D is 35%; in the assay on CSNK1E it was 54%.
With `CSc1cccc2c(-c3ccncn3)c(-c3ccc(F)cc3)nn12` [GW514786], the “%Inh” value with CDK8 is reported as 37%; in the assay on CDK9, 0%; in the assay on CDKL1, 6%; in the assay with CDKL2 it was 31%; in the assay with CDKL3, 0%; in the assay on CDKL5, 3%. The “%Inh” value came out at 81% in the assay with CHEK1; 0% in the assay on CHEK2; 79% in the assay with CIT; 18% with CLK1; 0% in the assay on CLK2; 11% with CLK3. In addition, the “%Inh” value in the assay with CLK4 is on record as 13%; in the assay with CSF1R-autoinhibited, 21%; with CSF1R it was 0%; in the assay on CSK, 0%; in the assay with CSNK1A1L, 21%; with CSNK1A1, 61%. Moreover, the “%Inh” value in the assay on CSNK1D is reported as 84%; in the assay with CSNK1E it was 69%.
With `Nc1ncc(-c2cccnc2)c2scc(-c3ccc4c(c3)CCN4C(=O)Cc3ccccc3)c12` [GSK683281], the “%Inh” value in the assay on CDK8 is given as 36%; in the assay on CDK9, 0%; in the assay with CDKL1, 26%; with CDKL2 it was 29%; with CDKL3, 0%; in the assay with CDKL5, 7%. Besides, the “%Inh” value is 18% in the assay on CHEK1; 0% in the assay with CHEK2; 49% with CIT; 36% in the assay on CLK1; 0% in the assay with CLK2; 19% in the assay with CLK3. Besides, the “%Inh” value with CLK4 is reported as 18%; with CSF1R-autoinhibited, 5%; with CSF1R, 99.2%; in the assay on CSK, 23%; in the assay on CSNK1A1L, 21%; in the assay on CSNK1A1 it was 4%. In addition, the figures for the “%Inh” value with CSNK1D and in the assay with CSNK1E were 13% and 35%, respectively.
For the compound `COc1cc2c(cc1OCCN1CCNCC1)ncc1c3ccc(C#N)cc3[nH]c21`, the “%Inh” value in the assay on CDK8 is listed as 19%; with CDK9, 8%; in the assay on CDKL1, 19%; in the assay on CDKL2 it was 0%; in the assay on CDKL3, 10%; with CDKL5, 0%. For the same compound, the “%Inh” value in the assay on CHEK1 stood at 84%; in the assay with CHEK2, 46%; in the assay with CIT, 98.8%; with CLK1, 95.7%; with CLK2 it was 86%; in the assay on CLK3 it was 27%. Further, the “%Inh” value in the assay with CLK4 is reported as 91.7%; with CSF1R-autoinhibited, 98.4%; with CSF1R it was 51%; with CSK it was 12%; in the assay with CSNK1A1L it was 0%; with CSNK1A1, 40%. The “%Inh” value was determined as 8% in the assay with CSNK1D and 0% with CSNK1E.
Take `Cc1ccc(C(=O)N2CC[C@@H](O)C2)cc1-n1c(C)cc(OCc2ccc(F)cc2F)c(Br)c1=O`: the “%Inh” value is reported as 0% with CDK8; 1% in the assay with CDK9; 14% with CDKL1; 0% in the assay with CDKL2; 1% in the assay with CDKL3; 0% in the assay with CDKL5. The “%Inh” value in the assay with CHEK1 was 0%; in the assay on CHEK2, 6%; with CIT, 6%; in the assay with CLK1, 5%; with CLK2, 0%; in the assay with CLK3 it was 0%. Moreover, the “%Inh” value with CLK4 was found to be 0%; with CSF1R-autoinhibited, 0%; in the assay with CSF1R, 75%; with CSK, 0%; in the assay with CSNK1A1L, 0%; with CSNK1A1, 0%. Moreover, the “%Inh” value in the assay with CSNK1D and in the assay on CSNK1E was 0% each time.
As to `COc1cc(Nc2ncc3c(C)nc(-c4cc5ccccc5[nH]4)n3n2)cc(OC)c1OC` [GW869516], the “%Inh” value with CDK8 is listed as 44%; with CDK9, 0%; in the assay on CDKL1 it was 46%; in the assay with CDKL2, 1%; in the assay on CDKL3 it was 8%; with CDKL5, 0%. Further, the “%Inh” value with CHEK1 is reported as 0%; with CHEK2, 0%; with CIT it was 100%; with CLK1, 88%; in the assay on CLK2, 75%; with CLK3 it was 36%. Besides, the “%Inh” value with CLK4 is recorded as 43%; with CSF1R-autoinhibited, 0%; in the assay with CSF1R, 0%; in the assay with CSK, 13%; in the assay on CSNK1A1L, 0%; in the assay with CSNK1A1 it was 30%. The figures for the “%Inh” value in the assay with CSNK1D and with CSNK1E were 0% and 15%, respectively.
Consider `C[C@@H](Oc1cc(-n2cnc3cc(-c4ccnc(NCCS(C)(=O)=O)c4)ccc32)sc1C(N)=O)c1ccccc1Cl` [GSK907232], for which the “%Inh” value with CDK8 came to 0%; in the assay on CDK9, 11%; with CDKL1, 4%; in the assay on CDKL2 it was 12%; in the assay with CDKL3, 0%; in the assay with CDKL5 it was 0%. Also, the “%Inh” value in the assay with CHEK1 is on record as 0%; in the assay with CHEK2, 0%; in the assay with CIT, 36%; with CLK1, 67%; in the assay on CLK2, 4%; in the assay on CLK3, 32%. Besides, the “%Inh” value with CLK4 is 47%; in the assay on CSF1R-autoinhibited it was 1%; in the assay on CSF1R, 38%; in the assay with CSK it was 0%; in the assay with CSNK1A1L, 22%; in the assay with CSNK1A1, 0%. For the same compound, the “%Inh” value with CSNK1D is recorded as 0%; in the assay with CSNK1E it was 17%.
